From PubChem BioAssay

Experiment: binders from COS7 lysate, DM2A8 probe, primary screen, torsin A project, cell lysate, small-molecule microarray, fluorescence 635/667 (AID 1065)
Conditions: higher = more signal, COS7 lysate expressing mutant human TOR1A

Structure (SMILES)	composite z-score
CCOC(=O)C[C@H]1[C@H](OC(=O)Cc2ccc3c(c2)OCO3)[C@@H](NC(=O)C2CCCCC2)c2cc(OCCCO)ccc2N1C(=O)Cc1ccc(OC)cc1	0.0664
O=C(CS)NCCCCCCNC(=O)[C@H]1C[C@H]2C(=O)NCC(=O)N2[C@H]1c1ccc(O)cc1	-0.465
C[N+](C)(C)CCCCCCNC(=O)[C@H]1C[C@H]2C(=O)N3CCC[C@H]3C(=O)N2[C@H]1c1ccc(O)cc1	1.01
C[C@H]1NC(=O)[C@H](Cc2ccccc2)NC(=O)[C@@]23C(=O)N[C@@H](Cc4ccccc4)C2[C@H](C)[C@@]2(C)O[C@H]2C3/C=C/C/C=C\CNC1=O (stereo partly specified)	0.32
CS(=O)(=O)CCOC(=O)C1=CC(c2ccc(CO)cc2)=CC(C2CC2)N(Cc2cc3c(cc2Br)OCO3)C=C1C(=O)OCCS(C)(=O)=O (stereo unspecified)	0.28
[N-]=[N+]=NCc1ccccc1C[C@@]1(C(=O)N2CCOCC2)N=C(c2ccc(OCCCO)cc2)O[C@@H]1c1ccccc1CN=[N+]=[N-]	0.232
CN1C=C(C(=O)OCCS(C)(=O)=O)C(C(=O)OCCS(C)(=O)=O)=CC(CCCO)=CC1C1CC1 (stereo unspecified)	0.0461
C=CCOC(=O)[C@H]1[C@@H]2C(=O)O[C@@H](c3ccccc3)[C@@H](c3ccccc3)N2[C@@H](c2ccc(OCCOC(=O)[C@@H]3C[C@@H]4C(=O)NCC(=O)N4[C@@H]3c3ccc(O)cc3)cc2)[C@]12C(=O)Nc1ccccc12	0.454
O=C1C=CC(=O)[C@@H]2CC(COc3ccccc3)=C3[C@@H](CCc4ccccc4)OB(O)C[C@@H]3[C@H]12	2.47
CCOC(=O)C1=C[C@@H](C(C)C)N(S(=O)(=O)c2ccc(C)cc2)[C@H]1c1ccc(C(C)C)cc1	0.352
CCOC(=O)C[C@H]1[C@H](OC(=O)c2ccc(-c3ccccc3)cc2)[C@@H](NC(=O)c2ccc3ccccc3c2)c2cc(OCCCO)ccc2N1C(=O)Cc1ccc(OC)cc1	0.228
CCOC(=O)C[C@H]1[C@H](OC(=O)c2ccccc2-c2ccccc2)[C@@H](NC(=O)c2ccc3ccccc3c2)c2cc(OCCCO)ccc2N1C(=O)c1ccc2ccccc2n1	0.353
COCCOC(=O)N1C(=O)[C@@]2(c3cc(C#CC4=CCCCC4)ccc31)[C@H](C(=O)NC[C@H](O)c1ccccc1)[C@H]1C(=O)O[C@H](c3ccccc3)[C@H](c3ccccc3)N1[C@@H]2c1ccc(O)cc1	0.189
C=C(COC)C(=O)CC[C@H](OC(C)=O)c1cccc(OCCO)c1	1.66
N[C@@H](Cc1ccccc1)Cn1cc(-c2ccccc2)nn1	0.556
O=C1O[C@@H](c2ccccc2)[C@@H](c2ccccc2)N2[C@@H](c3ccc(OCCO)cc3)[C@]3(C(=O)Nc4ccc(C#CC5=CCCCC5)cc43)[C@@H](C(=O)O)[C@H]12	0.681
COCCOC(=O)N1C(=O)[C@@]2(c3cc(C#CCC(C(=O)OC)C(=O)OC)ccc31)[C@H](C(=O)N1CCCCCCC1)[C@H]1C(=O)O[C@H](c3ccccc3)[C@H](c3ccccc3)N1[C@@H]2c1ccc(OCCO)cc1	1.81
CCCCC=C[C@@H](NC(=O)c1ccco1)c1ccccc1	0.0908
C=CCC(OC(C)=O)[C@@H]1[C@@H](N(Cc2cccc3ccccc23)C(=O)c2cccc3ccccc23)c2cc(OCCCO)ccc2N1C(=O)c1ccc2ccccc2n1 (stereo partly specified)	0.215
COc1ccc([Si](C)(C)[C@H]2[C@H](CCn3cc(CCO)nn3)O[C@@]3(C(=O)N(Cc4ccc(N5CCOC5=O)cc4)c4ccccc43)[C@@H]2C)cc1	1.38
CC(=O)Nc1cc(Br)ccc1C(=O)O	-0.387
CN1CCC(CCCO)=CC1c1ccc(CN2CCCC2)cc1 (stereo unspecified)	2.31
COCCOC(=O)N1C(=O)[C@@]2(c3ccccc31)[C@H](C(=O)Nc1nc3ccccc3s1)[C@H]1C(=O)O[C@H](c3ccccc3)[C@H](c3ccccc3)N1[C@@H]2c1ccc(OCCO)cc1	0.686
COC(=O)c1ccc(C(O)C2C=CC3C(=O)N(C)C(=O)C3N2NC(=O)OC(C)(C)C)o1 (stereo unspecified)	0.252
O=C1OCCC=C[C@H]2OC34C=CCN(Cc5ccccc5)C(=O)[C@H]3N(CCCCCCO)C(=O)[C@@H]4C12 (stereo partly specified)	-1.01
CC(C)N1C(=O)c2ccccc2[C@@H](C(=O)NCCCN(C)C)[C@@H]1c1ccc(CO)cc1	-0.194
